In the library only some 12% were active in any assay of this set; here they are far more common.
AmpC inh no detg: AmpC beta-lactamase inhibition without detergent; P00811; Potency, µM (series often up to 57.1 µM), most hits filed as inhibitors; 330,000 tested, 0.52% active; AmpC nitrocefin hydrolysis, absorbance 480 nm, 0.0001% Triton; note: nearly all actives have a fitted effect of over 20% in size
Target sequence (P00811 whole entry, looked up): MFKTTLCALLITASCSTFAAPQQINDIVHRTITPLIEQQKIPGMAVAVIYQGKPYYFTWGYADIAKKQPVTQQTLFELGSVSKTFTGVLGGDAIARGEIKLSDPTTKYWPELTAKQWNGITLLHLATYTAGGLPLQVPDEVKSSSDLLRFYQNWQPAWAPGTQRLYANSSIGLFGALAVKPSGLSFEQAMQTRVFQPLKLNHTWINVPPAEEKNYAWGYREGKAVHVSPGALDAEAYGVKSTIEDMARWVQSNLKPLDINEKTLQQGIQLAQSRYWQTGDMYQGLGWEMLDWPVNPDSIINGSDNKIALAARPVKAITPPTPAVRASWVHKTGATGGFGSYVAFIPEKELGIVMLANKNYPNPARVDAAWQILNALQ
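AmpC (5.3 nM in the dispensed reagent) in 20 mM phosphate pH 7.0 with 0.01% (detergent screen) or 0.0001% Triton X-100 was preincubated with compounds for 15 min at room temperature. Nitrocefin was then added from an 800 uM solution, and hydrolysis was followed at 480 nm.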
SARS PLP yeast: SARS-CoV PLP inhibition in yeast | S. cerevisiae expressing SARS-CoV PLpro, growth rescue | Potency, µM (top dose mostly 32.9 µM), most hits filed as activators | 330,000 tested, 0.19% active | AID 485353; calls by dose curve; note: nearly all actives have a fitted effect of over 55% in size
Pf growth 96h: inhibits malaria parasite growth, 96 h; 320,000 tested, 6.9% active; P. falciparum luciferase reporter growth, 96 h; Potency, µM (doses to about 28.7 µM), usual class: inhibitors
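P. falciparum expressing integrated firefly luciferase grown in erythrocytes (2% hematocrit, 0.05% parasitemia final) with compounds for 96 hours at 37 C, 5% CO2. Growth inhibition read as loss of luminescence after adding luciferase detection reagent.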
Sm TGR inh: S. mansoni TGR enzyme inhibition | Q962Y6 | 360,000 tested, 3% active | purified TGR, DTNB reduction, TNB absorbance 405 nm | Potency, µM (series often up to 114 µM), usual class: inhibitors | AID 485364; note: nearly all actives have a fitted effect of over 60% in size
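Kinetic colorimetric format: TGR-catalysed, NADPH-driven DTNB reduction monitored via TNB absorbance. Enzyme dispensed at 20 nM; compound exposure 15 min at room temperature before reaction start.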
Pf growth 48h: inhibits P. falciparum growth in the first generation, 48 h | AID 504832 | Potency, µM (titrated, usually from 28.7 µM), most hits filed as inhibitors | 310,000 tested, 5.9% active | P. falciparum luciferase growth in erythrocytes, 48 h
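Firefly luciferase activity from engineered P. falciparum reports growth; inhibitors lower the luminescent signal. Cultures contained 2% hematocrit erythrocytes at 0.1% final parasitemia.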
AmpC detergent: blocks E. coli AmpC beta-lactamase in detergent assay | P00811 | AmpC hydrolysis of nitrocefin, absorbance 480 nm, 0.01% Triton | Potency, µM (titrated, usually from 114 µM), hits mostly inhibitors | 370,000 tested, 0.041% active | AID 485294; note: nearly all actives have a fitted effect of over 25% in size
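AmpC (5.3 nM in the dispensed reagent) in 20 mM phosphate pH 7.0 with 0.01% (detergent screen) or 0.0001% Triton X-100 was preincubated with compounds for 15 min at room temperature. Nitrocefin was then added from an 800 uM solution, and hydrolysis was followed at 480 nm.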
Hits are given with their value; n = inactive; u = inconclusive; x = not tested or not shown; [ ] = dose if it differs, or a comment. Unless noted, calls come from the whole dose curve; as a rule, active = well fitted curve in the direction sought with a large enough effect; inconclusive = small, poorly fitted or top-dose-only effect, or another doubt; inactive = no such curve, though single readings can be large; an effect the other way counts as inactive or inconclusive.

SMILES	AmpC inh no detg	SARS PLP yeast	Pf growth 96h	Sm TGR inh	Pf growth 48h	AmpC detergent
O=C(Oc1ccccc1)c1cc2ccccc2oc1=O	n	n	n	n	n	u
C[C@@H](NCCCc1cccc(C(F)(F)F)c1)c1cccc2ccccc12	x	x	12µM	x	7.6µM	x
CCOC(=O)Nc1nnc(-c2ccccc2OC)s1	n	n	n	n	n	n
CC(C)Nc1nc(-c2cccnc2)nc(-c2ccc(Cl)cc2)c1C#N	n	n	2.3µM	n	n[0.00184 µM]	n
COCc1cccc(C2=CC(=O)C[C@H](c3ccc(OC)cc3)C2)c1	n	n	n	n	n	n
COc1ccc(Cl)cc1NC(=S)NN1CCOCC1	n[2.29 µM]	n	n	35µM	n	n
COc1ccc(C2CC(c3ccc(Br)cc3)=NN2C(=S)Nc2ccccc2)cc1 (centres undefined)	n	n	n[5.75 µM]	n	n	u
CC(=O)Nc1ccc(N(C(=O)CNC(=O)c2ccco2)C(C(=O)NCc2ccco2)c2ccccc2F)cc1 (centres undefined)	n	n	n	n	n	n
COc1ccc(NCc2cc(=O)[nH]c3ccccc23)cc1	n	n	n	n	n	n
COc1ccc(S(=O)(=O)N(CC(=O)NCCSc2ccccc2)c2ccc(C)cc2)cc1	x	x	x	n	x	n
COc1ccc(CCC(=O)NCc2nc3cccnc3n2Cc2ccc(F)cc2)cc1	x	x	x	n	x	n
N#Cc1nc(Nc2cccc(Cl)c2)c2ncn(C3CCCC3)c2n1	n	n	u	n	n	n
COCC(C)n1c(SCC(=O)NC(=O)Nc2ccc3c(c2)OCCO3)nc2ccccc2c1=O (centres undefined)	n	n	u	n	12µM	n
COc1cccc(CNC(=O)c2ccc3nc(CCc4ccccc4)oc3c2)c1OC	x	x	x	n	x	n
O=C(NC(C(=O)c1ccccc1)N1CCOCC1)c1ccccc1 (centres undefined)	n	n	10µM	n	n	n
CCN(CC)CCC[C@H](C)Nc1c2ccc(Cl)cc2nc2ccc(OC)cc12	x	x	0.095µM	x	0.038µM	x
CCCCn1c2ccc(F)cc2c2nnc(SCCN3CCCCC3)nc21	n	n	n	n	u	n
C=CCN(c1ccccc1)S(=O)(=O)c1ccc2c(c1)NC(=O)C(C)C(=O)N2 (centres undefined)	n	n	n	n	n	n
Cc1csc(N/N=C\c2cccnc2)n1	n	n	n	22µM	n	n
O=C(CN1CCN(c2ccccc2O)CC1)Nc1ccc(S(=O)(=O)N2CCCCCC2)cc1	n	n	10µM	n	u	n
COc1ccc(-n2c(-c3ccc(C)cc3)cc3c2CC(C)(C)CC3=O)c(OC)c1	x	x	x	n	x	n
Cc1nnc(SCC(=O)NCC2CCCO2)n1Cc1ccccc1 (centres undefined)	n	n	x	x	x	x
O=[N+]([O-])c1ccc(-c2nc(NCc3cccnc3)c3ccccc3n2)cc1	n	n	15µM	n	n	n
Clc1cccc(CN2CCc3c([nH]c4ccccc34)C2)c1Cl	n	n	u	u	1.9µM	n
CCc1nnc2c3ccccc3nc(N3CCN(c4cc(C)ccc4C)CC3)n12	x	x	x	n	x	n
SMILES	AmpC inh no detg	SARS PLP yeast	Pf growth 96h	Sm TGR inh	Pf growth 48h	AmpC detergent
Cn1c(-c2ccc(-c3ccccc3)cc2)c[nH]c1=S	n	u	u	n	5.2µM	n
COc1ccc(Cl)cc1NC(=O)Cn1c(=O)n(Cc2ccco2)c(=O)c2cccnc21	x	x	x	n	x	n
O=C(O)/C=C/C(=O)c1ccc(O)cc1	n	n	0.93µM	3.2µM	u	n
CC(=O)NS(=O)(=O)c1ccc(NC(=O)CC(C)c2ccccc2)cc1 (centres undefined)	n	n	n	n	n	n
COCCCNC(=O)Cn1cnc2sc(C)c(S(=O)(=O)N3CC(C)CC(C)C3)c2c1=O (centres undefined)	n	n	u	n	n	n
COc1ccc(SC[C@H](Cc2ccccc2)N2CC[C@@H](O)CCC2=O)cc1	n	n	n	n	n	n
Cc1sc2nc(SCCN(C)C)n(-c3ccccc3)c(=O)c2c1-c1ccc(F)cc1	n	n	u	n	10µM	n
Cc1oc2c(c1C(=O)Nc1ccc(OC(F)(F)F)cc1)C1=NCCN1C=N2	x	x	x	n	x	n
CN(C)CCn1c(=N)n(CC(O)c2ccc(Cl)c(Cl)c2)c2ccccc21 (centres undefined)	n	n	n	n	0.74µM	n
Cc1ccccc1NS(=O)(=O)c1cc(C(=O)NCCC2=CCCCC2)ccc1C	10µM	n	u	n	u	u
COc1ccccc1N1CCN(C(=O)COc2ccc(Cl)cc2Br)CC1	n	u	8.3µM	n	n	n
O=C(COC(=O)/C=C/c1ccco1)NCCc1ccccc1	n[11.4 µM]	n	n	22µM	n	u
COc1ccc(NC(=O)CN(C)C(=O)c2ccc(-c3cccc(C(F)(F)F)c3)o2)cc1	n	n	0.37µM	n	u	n
Cc1ccc(-n2c(SCCN)nnc2-c2cccc(C)c2)cc1	n	n	u	n	10µM	u
Cc1cccc(-n2ccnc2SCC(=O)Nc2cc(C)on2)c1	n	n	10µM	n	n	n
O=C1c2ccc3c4c(ccc(c24)C(=O)N1c1cccc(O)c1)CC3	n	n	n	n	n	n
Cc1c(NC2(C#N)CCCCC2)c(=O)n(-c2ccccc2)n1C	n	n	n	20µM	n	n
COc1ccccc1N1CCN(C(=O)c2ccc(COc3cccc4c3OC(C)(C)C4)cc2)CC1	n	n	u	n	10.4µM	n
Cc1cc(OCCn2cc(C(=O)c3cccs3)c3ccccc32)ccc1Cl	x	x	x	n	x	n
CSc1nc2sc3c(c2c(=O)n1Cc1ccccc1)CCC(C(C)(C)C)C3 (centres undefined)	x	x	x	n	x	n
COc1ccccc1NS(=O)(=O)c1cc(NC(=O)CNC(=O)c2ccccc2)ccc1C	n	n	n	n	n	u
COc1cccc(NC(=O)C2CC2(c2cccc(OC)c2)c2cccc(OC)c2)c1 (centres undefined)	n	n	u	n	u	n
O=C(/C=C/c1ccccc1Cl)NCCc1ccccc1	n	n	12µM	n	u	n
CCOc1cc2[nH]c(=S)n(C3CC3)c(=O)c2cc1OCC	n	n	u	n	n	n
Cc1ccc2nc3c(cc(C(=O)NCCN4CCOCC4)c(=N)n3CCCN3CCOCC3)c(=O)n2c1	n	n	u	n	12µM	n
COc1ccc(-c2nsc3c(SCc4ccccc4)ncnc23)cc1	n	n	1.9µM	n	n	n
